Results from PubChem BioAssay AID463173 (ICCB-Longwood Screening Facility, Harvard Medical School, 2010).
In all, about 52,000 compounds went through this assay and about 4,300 (8.3%) were called active. Cut-off read from the data, not from the text of the source: active = survival mostly below about 52% (no sharp cut-off); inactive = mostly above about 56%. The full list was thinned out, with actives kept by preference.

The compounds below were run on DeltatarO mutant (assay: growth inhibition of S. aureus wild type versus tarO mutant, primary screen, teichoic acid synthesis inhibitors, RN4220, OD600 (AID 463173)). Conditions: OD600, 18 h, stronger effect = lower value, screened at 18.75 µg/mL (by protocol).

SMILES | survival
CCOC(=O)c1cnc2ccc(C)cc2c1NCCc1ccc(OC)c(OC)c1 | 136% (inactive)
O=C(Nc1cccc(C(F)(F)F)c1)c1cc(-c2ccc(Cl)cc2)on1 | 77% (inactive)
Cc1ccc(C(=O)c2oc3ccccc3c2NC(=O)Cc2ccccc2)cc1 | 50% (inactive)
COc1ccc(CNC(=O)Cn2c(=O)c3cccn3c3ccccc32)cc1 | 47% (inactive)
O=C(Cn1cnc2scc(-c3ccccc3)c2c1=O)NCc1ccco1 | 60% (inactive)
CCCc1nn2c(=O)cc(COC(=O)c3cccc(NC(=O)c4ccc(OCC)cc4)c3)nc2s1 | 0% (active)
CN(CC(=O)Nc1cccc(C#N)c1)S(=O)(=O)c1cc2c(cc1Cl)NC(=O)CO2 | 109% (inactive)
Cc1ccc(Cn2c(C(=O)O)c(CNCc3ccccc3Cl)c3ccc(C)cc32)cc1 | 58% (inactive)
O=C(Nc1nnc(S(=O)(=O)N2CCN(c3ccc(F)cc3)CC2)s1)c1ccc(Cl)cc1 | 57% (inactive)
Cc1ccc2c(CN3CCN(Cc4ccccc4Cl)CC3)cc(=O)oc2c1 | 43% (inactive)
COc1cc(CNC(=O)c2ccc3c(c2)N(C)C(=O)C2CCCCN32)cc(OC)c1OC (stereo not drawn) | 69% (inactive)
CCN(CC)C(=O)Cn1c(=O)n(CCCCCC(=O)Nc2ccccc2)c(=O)c2sccc21 | 82% (inactive)
Cc1cccc(CNC(=O)CCCN2C(=O)CCn3nc(-c4cn(C)c5ccccc45)cc32)c1 | -5% (active)
COc1ccc(Cl)cc1NC(=O)CN1C(=O)C(C)(C)c2cc(S(=O)(=O)N3CCCCC3)ccc21 | 70% (inactive)
CC1CCN(C(=O)c2cc(-c3ccc(Cl)cc3)on2)CC1 | 66% (inactive)
CCN(CC)CCn1c(-c2ccccc2)csc1=Nc1ccccc1 | 42% (active)
CCn1c(C(=O)Nc2c(C)cccc2C)cc2sc(Cl)cc21 | 60% (active)
CCC(CC)C(=O)N1c2ccccc2C(C)(c2ccccc2)CC1(C)C (stereo not drawn) | -5% (active)
Cc1ccn2c(Nc3ccccc3C)c(-c3cccnc3)nc2c1 | 81% (inactive)
CCCCc1ccc(Nc2ncnc3c2cnn3-c2ccc(C)cc2)cc1 | 17% (active)
N#C/C(=C\c1ccc(-c2ccccc2)o1)C(=O)Nc1ccccc1 | 90% (inactive)
COCCn1c(C)cc(O)c(C(c2ccccc2)N2CCN(c3ccccc3)CC2)c1=O (stereo not drawn) | 49% (inactive)
Cc1cn2c(=O)cc(COC(=O)c3ccc(NC(=O)c4ccccc4C)cc3)nc2s1 | 101% (inactive)
Fc1ccc(Nc2c3c(nc4nncn24)CCC3)cc1 | 74% (inactive)
